Screening results deposited in PubChem BioAssay by University of Kansas High Throughput Screening Laboratory.
Pf apPOL block – Pf-apPOL inhibitors, biochemical, fluorescence | Plasmodium falciparum apicoplast DNA polymerase (apPOL) | Recombinant Pf-apPOL, molecular beacon fluorescence, 1.5 h | inhibition, % at 10 µM | actives 0.25% (n = 210,000)
mHTT CaM bind – mutant huntingtin-calmodulin interaction inhibitors – biochemical, AlphaScreen, primary screen | P42858 | AlphaScreen His-mHTT/GST-CaM binding, luminescence | inhibition, % at 15 µM | actives 3.6% (n = 190,000);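 also: 0% = both proteins with DMSO and 100% = one protein alone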
* marks the source's active call; other numbers are inactive results; ! = not active in a repeat. Most compounds without a hit are left out; they make up all but 3.6% or so of the library. Rule as the data show it: active = inhibition above about 50%; inactive = the rest.

What do the screens show for `Cc1c(Cl)cccc1S(=O)(=O)NCC(O)c1ccc(C(F)(F)F)cc1` (centres undefined)?
Pf apPOL block: -6; mHTT CaM bind: 68*

Results for O=C(Nc1cccc(F)c1)N1CCCC2(C1)Nc1cccnc1NC2=NCc1ccccc1 (centres undefined) ?
Pf apPOL block: -8; mHTT CaM bind: 64*

What do the screens show for `CCCOc1ccc(C(Nc2ccccn2)c2ccc3cccnc3c2O)cc1` (centres undefined)?
Pf apPOL block: -7; mHTT CaM bind: 97*

Results for Cc1cccc(N2CCN(C(=O)C3CCN(CC4CCCCC4)CC3)CC2)c1C ?
Pf apPOL block: 2; mHTT CaM bind: 2

What do the screens show for `CC(=O)Nc1ccc(C2(C(=O)NCc3ccccc3)CCCCC2)cc1`?
Pf apPOL block: 1; mHTT CaM bind: -12

Results for COc1cccc(C=C2Oc3cc(OCC(=O)OC(C)C)ccc3C2=O)c1OC ?
Pf apPOL block: -3; mHTT CaM bind: -5

How did O=c1cc(CO)oc(C(Nc2ncccn2)c2ccc(F)cc2)c1O (centres undefined) do in these assays?
Pf apPOL block: -4; mHTT CaM bind: 10

What do the screens show for `O=C(NCCCN1CCCC1)c1cc2cn(C3CC3)cc2s1`?
Pf apPOL block: 108*; mHTT CaM bind: 99*

Results for Cc1ccc(C(=O)NCc2ccccc2Cl)cc1C ?
Pf apPOL block: -3; mHTT CaM bind: -10

What do the screens show for `Cc1ccc(CNC(=O)c2ccc(SCCN3CCCCC3)nc2)cc1`?
Pf apPOL block: -3; mHTT CaM bind: -7

Results for O=C1Nc2ccccc2C1=Nc1ccc(C(=O)c2ccccc2)cc1 ?
Pf apPOL block: 0; mHTT CaM bind: 3

How did Cc1ccccc1-n1c(CCC(=O)O)ccc1-c1cccs1 do in these assays?
Pf apPOL block: -3; mHTT CaM bind: 19

What do the screens show for `COc1ccc(-n2c(C)ccc2C)cc1Cl`?
Pf apPOL block: -6; mHTT CaM bind: 62*

How did C=C(C)CC1Nc2ccccc2NC1CC(=C)C (centres undefined) do in these assays?
mHTT CaM bind: 56*

What do the screens show for `CCNC(=O)Nc1ccc(C23CC4CC(CC(Cl)(C4)C2)C3)cc1`?
Pf apPOL block: -6; mHTT CaM bind: 17

What do the screens show for `O=C(CSc1ccc(F)cc1)N1CCC(Cn2cnc3ccccc32)CC1`?
Pf apPOL block: -8; mHTT CaM bind: -11

Results for COc1cc(/C=C(\C#N)c2nn(-c3ccccc3)c(N)c2C#N)cc(OC)c1OC ?
Pf apPOL block: -8; mHTT CaM bind: 49

Results for CCc1ccc(-n2c(SCC(=O)Nc3ccc(OC)cc3OC)nc3[nH]ncc3c2=O)cc1 ?
Pf apPOL block: -12; mHTT CaM bind: 68*

How did Cc1cccc(NC(=O)CN2C(=O)C3CCCN3C(=O)c3ccc(F)cc32)c1 (centres undefined) do in these assays?
Pf apPOL block: -9; mHTT CaM bind: 2

What do the screens show for `Oc1ccc(-c2[nH]ncc2Oc2ccccc2)c(O)c1`?
Pf apPOL block: 2; mHTT CaM bind: 44

How did CC(=O)c1cccc(NC(=O)CN(C)S(=O)(=O)c2ccc3[nH]c4c(c3c2)CCCC4)c1 do in these assays?
Pf apPOL block: -2; mHTT CaM bind: 28

Results for CCOc1ccc(C(=O)Nc2c3c(nn2-c2ccc(Cl)cc2)CSC3)cc1OCC ?
Pf apPOL block: -5; mHTT CaM bind: 10

What do the screens show for `CCNC(=O)c1cccc2c1CCN2C(=O)CC`?
Pf apPOL block: 0; mHTT CaM bind: 100*

What do the screens show for `COc1ccc(C(=O)/C=C2/NC(=O)CS2)cc1`?
Pf apPOL block: 77*; mHTT CaM bind: -7

Results for Cc1ccc(Cl)cc1NC(=O)c1cc(I)ccc1Cl ?
Pf apPOL block: -6; mHTT CaM bind: 0

How did Cc1cccc(CS(=O)(=O)N2CC(c3nc(Cc4ccccc4)no3)C2)c1 do in these assays?
Pf apPOL block: -8; mHTT CaM bind: -13

What do the screens show for `COc1ccc(-c2nccc(C3CCCN(C(=O)c4ccccc4C)C3)n2)cc1` (centres undefined)?
Pf apPOL block: 0; mHTT CaM bind: 3

What do the screens show for `Cc1cc(F)ccc1NC(=O)c1cccnc1SCCN1CCCCC1`?
Pf apPOL block: 1; mHTT CaM bind: -10

What do the screens show for `Cc1cccc(OCC(=O)N2CCc3c(c(C(=O)NCc4ccc(F)cc4)nn3C)C2)c1`?
Pf apPOL block: -8; mHTT CaM bind: 55*

What do the screens show for `CCN(CCNC(=O)c1ccc2[nH]c3c(c2c1)CN(C(C)=O)CC3)c1ccccc1`?
Pf apPOL block: -4; mHTT CaM bind: 68*

What do the screens show for `Cc1cc(I)cc2c1NC(c1ccc(F)cc1)C1CC=CC21` (centres undefined)?
Pf apPOL block: 0; mHTT CaM bind: 54*

What do the screens show for `CCCNc1cc(N2CCC(CCC(=O)N3CCCCC3)CC2)ncn1`?
Pf apPOL block: -12; mHTT CaM bind: 2

What do the screens show for `COc1ccc(C2=N/C(=C\c3cc(Br)cs3)C(=O)O2)cc1OC`?
Pf apPOL block: -4; mHTT CaM bind: 2

What do the screens show for `O=C(Nc1ccc(NC(=O)C2CCCC2)cc1)C1CCCC1`?
Pf apPOL block: -3; mHTT CaM bind: 7

How did CCCOc1ccc(C(=O)Nc2cccc(NC(=O)c3ccco3)c2)cc1 do in these assays?
Pf apPOL block: -2; mHTT CaM bind: 4

Results for CCc1ccc(O)c(N=Cc2cc(I)ccc2O)c1 ?
Pf apPOL block: 14; mHTT CaM bind: 54*

How did Fc1ccc(C2Nc3cccc4cccc(c34)N2)cc1 do in these assays?
mHTT CaM bind: 52*

What do the screens show for `CN1C(=O)c2ccccc2Oc2ccc(C(=O)NC3CCCCCC3)cc21`?
Pf apPOL block: -7; mHTT CaM bind: 8

How did O=C(Nc1cc(Cl)ccc1O)c1cc2n(n1)C(C(F)(F)F)CC(c1ccc(Cl)cc1)N2 (centres undefined) do in these assays?
Pf apPOL block: -3; mHTT CaM bind: 89*

What do the screens show for `Cc1ccc(NC(=O)Cn2nc(N(C)C)c3ccccc3c2=O)cc1`?
Pf apPOL block: 0; mHTT CaM bind: -2

Results for CCCCOc1ccc2c(c1)C(=O)c1cc(OCCCC)ccc1-2 ?
Pf apPOL block: -3; mHTT CaM bind: 7

How did CCOc1ccc(NC2=CC(=NS(=O)(=O)c3ccccc3)c3ccccc3C2=O)cc1 do in these assays?
Pf apPOL block: -5; mHTT CaM bind: 66*

How did CCOc1cc(/C=C2\C(=O)Nc3ccc(Br)cc32)cc(Br)c1OCC do in these assays?
Pf apPOL block: 0; mHTT CaM bind: 9

What do the screens show for `O=[N+]([O-])c1cc(F)c(N2CCOCC2)cc1N1CCOCC1`?
Pf apPOL block: -7; mHTT CaM bind: 4

Results for Cc1ccc(NC(=O)c2cc3c(CO)cnc(C)c3oc2=O)cc1Cl ?
Pf apPOL block: 1; mHTT CaM bind: -1

Results for CCN(CC)C(=NS(=O)(=O)c1ccc(C)cc1C)c1ccccc1 ?
Pf apPOL block: -3; mHTT CaM bind: -1
